Sampled rows, rich in hits. Any-hit rate of the full collection: about 12%.
L major viab: reduces viability of Leishmania major promastigotes | 200,000 tested, 9% active | inhibition, % at 10 µM | resazurin fluorescence viability; in the data active means inhibition above about 50%;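 further: promastigotes grown with compound for 44 hours at 28 °C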
CHOP inhibitor: inhibitors of CHOP induction in ER stress response; CHO-K1 CHOP-promoter luciferase, tunicamycin-induced, 15-18 h; inhibition, % at 10 µM; 220,000 tested, 3.8% active;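 active means compounds that reduced the stress-induced luciferase reporter signal by more than about 70% of percent inhibition, limit read from the data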
WT yeast gro inh: growth inhibition of WT yeast, mitochondrial fusion screen; mitochondrial fusion phenotypic screen, WT strain; inhibition, % at 10 µM; 190,000 tested, 2.1% active; in the data active means inhibition above about 58%; tested in S. cerevisiae
Arbovirus anti: arbovirus infection inhibition. arbovirus infection cell-based antiviral screen. inhibition, % at 10 µM. 200,000 tested, 0.37% active; in the data active means inhibition above about 30%
Hits are given with their value; – = inactive; · = not tested or not shown.

SMILES | L major viab | CHOP inhibitor | WT yeast gro inh | Arbovirus anti
O=C(NC(=S)Nc1cccc2cnccc12)c1ccccc1 | – | – | – | –
Cc1c(CN2CCC(CO)(CCOc3ccccc3)CC2)c(=O)n(-c2ccccc2)n1C | – | – | – | –
COc1ccc(C2C(C#N)=C(/N=C/N3CCN(C)CC3)OC3=C2C(=O)CC(C)(C)C3)cc1OC (configuration not stated) | 63.9 | – | – | –
COc1ccccc1NS(=O)(=O)c1cccc(NC(=O)NC2CCCCC2)c1 | 99 | – | – | –
COc1ccc([C@@H]2C=C(C(=O)O)O[C@H](OCCCCO)C2)cc1 | · | – | · | ·
CCOc1ccc(Br)cc1C(=O)N/N=C/c1ccc([N+](=O)[O-])cc1 | – | – | – | –
CCOC(=O)c1[nH]c2ccc(F)cc2c1NC(=O)CN1CCN(C/C=C/c2ccccc2)CC1 | 99.4 | – | – | –
CCCCOC(=O)C1=C(C)Nc2ncnn2C1c1cccc(OC)c1 (configuration not stated) | 61 | – | – | –
CC(C)=NNc1nc(-c2ccccc2)cs1 | 89 | – | – | –
O=C(Cc1c(Cl)cccc1Cl)NCCc1ccc(Cl)cc1 | – | 74.9 | – | –
CCCCCCCN(C(=O)CCl)c1cccc(C)c1 | – | – | – | –
O=C1CC(c2ccsc2)Sc2ccccc2N1 (configuration not stated) | · | – | · | ·
O=C(Nc1ccon1)C12CC3CC(C1)CC(n1cnc([N+](=O)[O-])n1)(C3)C2 | 61.9 | – | – | –
CC1CCCC(C)N1/N=C/C=C/c1ccccc1[N+](=O)[O-] (configuration not stated) | – | 71 | – | –
O=C(NCCc1cn2ccccc2n1)c1cc(COc2c(F)cccc2F)on1 | 51.6 | – | – | –
CCOc1ccc(C(=O)Nc2nc3ccccc3[nH]2)cc1OCC | 52 | – | – | –
CCCCc1ccc(NC(=O)COc2ccc(C(=O)Nc3ccccc3OCC)cc2)cc1 | – | 82 | – | –
O=C(NCCCCNC(=O)C(F)(F)F)C(F)(F)F | – | – | – | –
CCN(CC)CCn1cnc2c([nH]c3cccc(OC)c32)c1=O | – | – | – | –
COc1ccc(OC)c(S(=O)(=O)NC(N)=NCCc2ccccc2)c1 | – | – | – | –
COc1cnc(-c2ccccn2)nc1NC(C)C | 100 | – | – | –
Cc1ccc(C)c(NC(=S)N(CCN(C)C)C(C)c2ccccn2)c1 (configuration not stated) | – | – | – | –
O=c1cc2c(nn1Cc1c(Cl)cccc1Cl)-c1ccccc1CC2 | – | 85 | – | –
Cc1ccc(-c2csc(NC(=O)CSc3nc4ccccc4o3)n2)cc1 | 81.4 | – | – | –
CC(O)CNCCCOc1ccccc1OCc1ccccc1 (configuration not stated) | 99 | – | – | –
SMILES | L major viab | CHOP inhibitor | WT yeast gro inh | Arbovirus anti
Cc1ccc(C(=O)N(Cc2cccnc2)Cc2cc3cc(C)ccc3n3nnnc23)cc1 | 96 | – | – | –
CCOC(=O)c1ccc(NC(=O)CSc2nnc(CNC(=O)c3ccccc3F)o2)cc1 | 91 | – | – | –
CCOC(=O)C1CCCCN1C(=O)CCc1c(C)nc2cc(-c3ccccc3)nn2c1C (configuration not stated) | – | 72.9 | – | –
Cc1ccc(NC(=O)CCNS(=O)(=O)c2cccc3nonc23)cc1Cl | – | – | – | –
C=CCc1cc(C=O)cc(OC)c1OCc1c(Cl)cccc1Cl | 79 | 73 | – | –
CCCCCOc1ccc(CSc2n[nH]c(C)n2)cc1 | – | – | 80 | –
CCn1c(SCC(=O)NC(C)(C)C)nnc1-c1ccccn1 | – | – | – | –
CCOc1ccc(S(=O)(=O)NCCC(=O)OCC(=O)Nc2cc(C)on2)cc1 | · | – | · | ·
O=S(=O)(NC1CC1)c1ccc(S(=O)(=O)N2CCCc3ccccc32)cc1 | 95 | 73 | – | –
CC(/C=C/c1ccc2c(c1)OCO2)=N/NC(=O)c1ccncc1 | · | – | · | ·
N#CC1(NC(=O)CN2CCc3ccccc3C2)CCCC1 | – | – | – | –
CCOC(=O)c1cc(C(=O)NN)c(C)nc1C | – | – | – | –
CC(=O)N(CCC1(C(C)C)CCOC(C)(C)C1)C(C)c1cccs1 (configuration not stated) | · | – | · | ·
COc1ccc(S(=O)(=O)N2CCC(C(=O)N3CCCCC3)CC2)cc1OC | – | – | 61 | –
Cn1c(-c2cccs2)[n+](C)c2ccccc21 | – | – | – | –
C=CCn1c(CCCNC(=O)c2ccccc2OC)nc2ccccc21 | – | – | – | –
COc1ccc(CCNC(=O)c2ccc(CN3CCC(Cc4ccccc4)CC3)cc2)cc1 | – | – | – | –
Cc1nc(N/N=C/c2ccc(O)cc2)c2cnn(-c3ccccc3)c2n1 | 67 | – | – | –
CCOc1cc(N2CCCC2)ccc1[N+](=O)[O-] | – | – | – | –
COc1ccccc1NC(=O)c1cnc(Nc2ccccc2OC)c2ccccc12 | 95.3 | – | – | –
Cc1ccc(CNC(=O)C2CCN(S(=O)(=O)c3c(C)noc3C)CC2)cc1 | 98.5 | – | – | –
CC12CCC(C(=O)Nc3cccc4ccccc34)(C1Br)C2(C)C (configuration not stated) | – | – | – | –
Cc1ccccc1OCc1nnc(SCc2cc(=O)[nH]c3ccccc23)n1-c1ccccc1 | 75 | – | – | –
COc1ccc2[nH]c(C)c(CCN(Cc3cccs3)C(=S)Nc3ccccc3)c2c1 | – | 70 | – | –
CCN(C(=O)c1ccc2c(Cl)c3c(nc2c1)CCC3)c1cccc(C)c1 | – | – | – | –
SMILES | L major viab | CHOP inhibitor | WT yeast gro inh | Arbovirus anti
CCc1nnc(NC(=O)C(CC)CC)s1 | · | – | · | ·
O=C(Oc1cccc2cccnc12)c1cccc([N+](=O)[O-])c1 | – | – | – | –
CCC1CCCN1Cn1cnc2c([nH]c3ccc(OC)cc32)c1=O (configuration not stated) | 66 | – | – | –
CCOC(=O)C1CCN(c2nc(N)c3c(N)nc(SCC(=O)O)cc3c2C#N)CC1 | · | – | · | ·
CCCCNc1ccc2c3c(cccc13)C(=O)N(CCCC)C2=O | · | – | · | ·
COc1ccc(C(c2nnnn2CS(=O)(=O)c2ccc(C)cc2)N2CCN(Cc3ccccc3)CC2)cc1 (configuration not stated) | 63 | · | · | ·
CCCCC(=O)NCc1ccc(Cl)cc1 | – | – | – | –
CC(C)(C)N(NC(=O)Nc1ccc(Cl)c(Cl)c1)C(=O)c1ccccc1 | – | – | – | –
Cc1nnc(SCC(=O)N2CCN(C(=O)c3ccco3)CC2)n1-c1ccccc1 | – | – | – | –
Cc1ccsc1C(=O)OCC(=O)Nc1cccc(S(=O)(=O)N2CCOCC2)c1 | – | – | – | –
C=CCn1cnc2scc(-c3ccc(C)cc3)c2c1=O | – | 75.2 | – | –
CC(C)OP(=O)(OC(C)C)C(Nc1ccccc1)c1ccccc1C(F)(F)F (configuration not stated) | 94 | – | – | –
COC(=O)c1c(NC(=O)CN2CCC3(O)CCCCC3C2c2ccc(OC)cc2OC)sc(C)c1C (configuration not stated) | 62 | – | 59 | –
Cc1cccc(CSCCNC(=O)COc2ccc(Cl)cc2)c1 | – | 87 | – | –

High-throughput results (PubChem)
